Source: PubChem BioAssay
D2 PAM-1: positive allosteric modulators of human D2 dopamine receptor | P14416 | HEK293 T-REx D2, calcium flux, EC20 dopamine potentiation | potentiation, % at 10 µM | actives 0.34% (n = 340,000);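 active means potentiation over 3 SD above the plate norm, cut at about 30% in these data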
Target sequence (P14416 whole entry, looked up): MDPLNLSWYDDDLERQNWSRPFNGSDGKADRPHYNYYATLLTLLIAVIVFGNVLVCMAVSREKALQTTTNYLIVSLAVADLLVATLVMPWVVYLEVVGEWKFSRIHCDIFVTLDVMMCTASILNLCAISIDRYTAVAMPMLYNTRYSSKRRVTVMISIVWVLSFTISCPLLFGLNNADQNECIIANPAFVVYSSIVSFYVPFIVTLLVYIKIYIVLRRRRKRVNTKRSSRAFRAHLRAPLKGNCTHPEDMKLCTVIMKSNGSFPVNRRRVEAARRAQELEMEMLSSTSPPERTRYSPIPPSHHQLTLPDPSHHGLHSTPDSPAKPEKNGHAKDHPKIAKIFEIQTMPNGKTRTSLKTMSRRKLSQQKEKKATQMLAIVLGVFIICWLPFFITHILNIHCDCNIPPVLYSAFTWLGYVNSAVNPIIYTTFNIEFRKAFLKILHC
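Using a no-wash calcium dye in inducible, force-coupled HEK293 Trex cells expressing D2, we tracked fluorescence each second for 180 s after compound, then for 180 s after EC20 dopamine to detect augmented signalling.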
D2 ag-1: activates the human D2 dopamine receptor; P14416; HEK293 T-REx D2 cells, calcium flux agonist mode; activation, % at 2 µM; actives 0.53% (n = 340,000);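 active means activation over 3 SD above normal in the single-dose calcium agonist read, cut at about 30% in these data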
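In this primary screen, compounds producing a positive calcium signal within 180 s of addition to tetracycline-induced, force-coupled HEK293 Trex D2 cells are flagged; cells are dye-loaded with a no-wash calcium kit beforehand.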
D2 PAM-2: positive allosteric modulators of human D2 dopamine receptor; DiscoveRx D2 beta-arrestin cells, luminescence, 90 min; 100% = 57 uM dopamine signal; potentiation, % (test concentration not listed); actives 0.23% (n = 360,000); in the data active means potentiation above about 50%; inconclusive means mostly about 30% to 49%
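D2 cells co-treated with compound plus 50 nM dopamine (EC20) for 90 min at 37 deg C to detect potentiation. Beta-arrestin recruitment was read as enzyme-fragment luminescence after 1 h at ambient temperature. Full response was set by 57 uM dopamine.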
D2 antag: antagonizes the human D2 dopamine receptor | actives 2% (n = 340,000) | HEK293 TREx D2 cells, calcium flux, dopamine EC80 | P14416 | AID 485344 | inhibition, % at 10 µM; in the data active means inhibition above about 30%; inactive means below that, where a call was filed
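Overnight-induced (tetracycline, 30 C) HEK293 T-REx cells carrying force-coupled D2 receive a no-wash calcium dye, then compound, then EC80 dopamine at 180 s; signals are read kinetically throughout.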
D2 ag-2: agonists of human D2 dopamine receptor (beta-arrestin); DiscoveRx PathHunter D2 beta-arrestin, luminescence, 90 min; 100% = 57 uM dopamine signal; activation, % (test concentration not listed); actives 0.084% (n = 360,000); AID 624465; P14416; in the data active means activation above about 40%; inconclusive means between about 15% and that limit
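DiscoveRx PathHunter D2 beta-arrestin cells (2,100/well) attached overnight, then compound-stimulated 90 min at 37 C in HBSS/10 mM HEPES/0.1% Tween-20 buffer; beta-galactosidase complementation read by luminescence after 1 h at ambient temperature. Dopamine 57 uM final (EC100) as control.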
D3 ag: confirmation of human D3 dopamine receptor agonists, beta-arrestin. shares compounds with D2 ag-1. DiscoveRx D3 beta-arrestin cells, luminescence, 90 min. Potency, µM (titrated, usually from 76.9 µM), hits mostly activators. actives 4% (n = 2,300); further: nearly all actives have a fitted effect of over 70% in size
D2 ag-3: activates human D2 dopamine receptor in D3 counterscreen. shares compounds with D2 ag-1. Potency, µM (series often up to 76.9 µM), actives largely listed as activators. AID 720507. DiscoveRx PathHunter D2 beta-arrestin, luminescence, 90 min; response scale: percent relative to full dopamine signal. actives 5.9% (n = 2,300); further: nearly all actives have a fitted effect of over 70% in size
Each line names hits and unclear results; the compound was inactive in the other large screens (follow-up assays come after a bar, where shown). A selection: hits, their analogues and other compounds. The true share with any hit is near 2.4%. Unless noted, the call rests on the fitted dose curve; in most records, active means well fitted activation curve with a large enough effect; inconclusive means small, poorly fitted or top-dose-only effect; inactive means flat fitted curve, though single readings scatter.

COc1cccc(OC)c1OCC(O)CN1CCN(c2ccccc2)CC1 (stereo not given)	D2 ag-1 78, D2 antag 115, D2 ag-2 inconclusive | D3 ag inconclusive | D2 ag-3 inconclusive
NC(=O)c1ccc(NC(=O)CN2CCN(C(=O)c3ccco3)CC2)cc1	none (no result: D2 PAM-1, D2 ag-1, D2 antag) | D3 ag inconclusive | D2 ag-3 inconclusive
O=c1c2ccccc2nc(SCc2ccc([N+](=O)[O-])cc2)n1-c1ccccc1	none (no result: D2 ag-1)
COc1ccc(C2N(Cc3ccccc3)CCN2Cc2ccccc2)cc1[N+](=O)[O-]	none | D3 ag inactive | D2 ag-3 inactive
O=C(CCN1CCN(c2ccccc2)CC1)Nc1ccccc1	D2 ag-1 73, D2 antag 53 | D3 ag inactive | D2 ag-3 inactive
CCOc1ccc(CN2C(=O)c3ccccc3Sc3ccc(C(=O)N4CCN(C)CC4)cc32)cc1	none (no result: D2 PAM-2, D2 antag, D2 ag-2)
CCN(CC)c1ccc2cc(-c3nc(-c4ccccc4)no3)c(=O)oc2c1	none (no result: D2 ag-1, D2 PAM-2, D2 antag, D2 ag-2)
O=S(=O)(c1ccccc1F)N1CCN(CCOc2ccccc2)CC1	D2 ag-1 31, D2 antag 39 | D3 ag inactive | D2 ag-3 inactive
Cc1ccc(NC(=O)Cn2nnc(C(=O)NCc3ccco3)c2N)cc1	none
Cc1cccc(CN2CCN(c3ncccn3)CC2)c1	D2 ag-1 87, D2 PAM-2 inconclusive, D2 antag 83, D2 ag-2 inconclusive | D3 ag inconclusive | D2 ag-3 7.9µM
O=S(=O)(NCc1ccccc1Cl)c1ccc(N2CCCCS2(=O)=O)cc1	none (no result: D2 PAM-2, D2 antag, D2 ag-2)
O=C(O)/C(=C\c1cccc(O)c1)c1ccc(S(=O)(=O)N2CCCC2)s1	D2 antag 42 | D3 ag inactive | D2 ag-3 inactive
COc1cccc(CNC(=O)CCC2CCCN(C(=O)c3cc(C4CC4)[nH]n3)C2)c1 (stereo not given)	D2 antag 63 | D3 ag inactive | D2 ag-3 inactive
CC1(C)CC(=O)C2=C(C1)OC(N)=C(C#N)C21CCN(Cc2ccccc2)CC1	none
O=C(NCCSc1c[nH]c2ccccc12)c1c(F)cccc1F	none
CC(Sc1nnc(-c2cccnc2)n1N)C(=O)NCCC1=CCCCC1 (stereo not given)	D2 ag-1 46.9 | D3 ag inactive | D2 ag-3 inactive
CCN(C#N)c1nc(NC(C)C)nc(NC(C)(C)C)n1	D2 ag-1 40 | D3 ag inactive | D2 ag-3 inactive
O=C(Cn1cnc2ccccc2c1=O)N1CCN(Cc2ccc3c(c2)OCO3)CC1	D2 ag-1 50, D2 antag 55, D2 ag-2 inconclusive | D3 ag inactive | D2 ag-3 inconclusive
CC(=O)Nc1cccc(NC(=O)CSc2nc(C3CC3)nc3ccccc23)c1	D2 antag 34 | D3 ag inactive | D2 ag-3 inactive
CC(=O)CC(C)(C)Nc1nc2cc([N+](=O)[O-])ccc2o1	none
CC(C)(O)C#Cc1ccc(CN2CCN(C3CCCCC3)C(CCO)C2)s1 (stereo not given)	D2 ag-1 42 | D3 ag inactive | D2 ag-3 inactive
COc1ccc(C(=O)NNC(=S)NC(=O)c2ccc(F)cc2)cc1Br	none (no result: D2 PAM-1, D2 ag-1, D2 antag)
CCOc1ccc(C(C)=O)cc1COc1ccc(-c2nnco2)cc1	none
CCOC(=O)[C@@H]1[C@H]2COc3ccccc3[C@@H]2N2C(=O)N(c3ccc(Br)cc3)C(=O)[C@@]12C	none (no result: D2 PAM-1, D2 ag-1, D2 antag)
O=S(=O)(NCC(c1cccnc1)N1CCN(c2ccccc2)CC1)c1cccs1 (stereo not given)	none | D3 ag inactive | D2 ag-3 inactive
CC(C)(C)C(=O)CNS(=O)(=O)c1ccc(S(=O)(=O)NC2CC2)cc1	none
COc1ccc(CN(C(=O)c2snc(C(N)=O)c2N)C(C(=O)NC2CCCC2)c2cc(OC)ccc2OC)cc1 (stereo not given)	none
COc1ccc(N2CC(NC(=O)CCc3ccccc3)CC2=O)cc1OC (stereo not given)	none (no result: D2 PAM-2, D2 antag, D2 ag-2)
COCCC1CCCCN1C(=O)c1cc(COc2ccc(-n3cncn3)cc2)on1 (stereo not given)	none
Cc1cccc(N2CCN(CC(O)COc3ccccc3)CC2)c1 (stereo not given)	none (no result: D2 PAM-1, D2 ag-1, D2 antag)
CN(Cc1ccccc1)C(=O)c1[nH]cnc1C(=O)NCCCCCNC(=O)OC(C)(C)C	none | D3 ag inactive | D2 ag-3 inactive
CCOc1cccc2sc(NC(=O)CS(=O)(=O)c3ccc(C)cc3)nc12	none (no result: D2 PAM-2, D2 antag, D2 ag-2)
CCOc1ccccc1N1CCN(Cc2c(C)n(C)n(-c3ccccc3)c2=O)CC1	D2 ag-1 30.7, D2 antag 84.6 | D3 ag inactive | D2 ag-3 inactive
CCOC(=O)C1(C(F)(F)F)N=C(C(F)(F)F)Nc2cc(C)c(C)cc21 (stereo not given)	none | D3 ag inactive | D2 ag-3 inactive
CCN(CC(=O)Nc1ccc(NC(C)=O)cc1)C(=O)c1c(C)nn(Cc2ccc(C)cc2)c1Cl	none (no result: D2 PAM-1, D2 ag-1, D2 antag)
Cc1cccc(NC(=O)COc2ccccc2C(=O)NC(C)c2ccccc2)c1 (stereo not given)	D2 ag-1 49 | D3 ag inconclusive | D2 ag-3 inactive
Cc1cnc(C(=O)N2CCCC(N3CCN(c4cccc(C(F)(F)F)c4)CC3)C2)cn1 (stereo not given)	none | D3 ag inactive | D2 ag-3 inactive
CCC(C(=O)N1CCN(Cc2ccc3c(c2)OCO3)CC1)n1c(=O)[nH]c2ccccc2c1=O (stereo not given)	D2 ag-1 46 | D3 ag inactive | D2 ag-3 inactive
CC(O)CNCCOc1ccccc1-c1ccccc1 (stereo not given)	D2 ag-1 58, D2 antag 58 | D3 ag inactive | D2 ag-3 inactive
COC(=O)c1c(SC)nc2ccccc2c1OCc1ccc(Cl)cc1	none (no result: D2 PAM-2, D2 antag, D2 ag-2)
CC(CCc1ccccc1)NCc1cccc2ccccc12 (stereo not given)	D2 ag-1 57, D2 antag 32 | D3 ag inactive | D2 ag-3 inactive
CC(=O)Nc1ccc(/C=N/NC(=O)CCN2CCN(c3ccccc3)CC2)cc1	D2 ag-1 79, D2 antag 51 | D3 ag inconclusive | D2 ag-3 inactive
O=C(Nc1ccnn1C1CCN(CCCc2ccccc2)CC1)c1ccccc1	D2 antag 43.6 | D3 ag inactive | D2 ag-3 inactive
COc1ccc(-c2cc3ccccc3n2CC(O)Cn2nc(C)cc2C)cc1 (stereo not given)	none
O=C(CCN1CCN(c2ccccc2)CC1)N/N=C/c1ccccc1OC(F)F	D2 ag-1 75, D2 antag 88, D2 ag-2 inconclusive | D3 ag inactive | D2 ag-3 inconclusive
CCc1ccc(NC(=O)C(=O)NCCN2CCN(C(=O)c3ccco3)CC2)cc1	D2 ag-1 67, D2 ag-2 inconclusive | D3 ag 5µM | D2 ag-3 inconclusive
COc1cccc(-c2cc(C(=O)N3CCOCC3)no2)c1	none
